Test results published in PubChem BioAssay (Tox21).
Results filed as inconclusive are left out. The source made the active and inactive calls. Unless noted, calls follow the shape of the dose curve; as a rule, active = well fitted curve in the direction sought with a large enough effect in the repeat runs; inconclusive = weak or mixed curves; inactive = no such curve, though single readings can be large; an effect the other way counts as inactive or inconclusive.

Assays:
[1] = qHTS RealTime-Glo MT Cell Viability Assay in HEK293 cells - 0 hour (AID 1224880); also: top concentration of the series differs between compounds; nearly all actives have a fitted effect of over 45% in size
How it was run: (§1)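 Kinetic, non-lysing viability readout. Seed HEK293 (600/well) with reagent, incubate 5 h at 37 C/5% CO2, pin 23 nL compound in DMSO, incubate at 37 C, read luminescence at 0, 8, 16, 24, 32, 40 h.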

[2] = A CellTox Green Cytotoxicity Assay to monitor cytotoxicity in HEK293 cells - 32 hour (AID 1224881); also: nearly all actives have a fitted effect of over 40% in size
How it was run: (§2)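 Real-time, in one plate: 600 HEK293 cells/well with dead-cell DNA dye, pinned compound after 5 h, 37 C incubation over 40 h; viable cells give no appreciable fluorescence.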

[3] = A CellTox Green Cytotoxicity Assay to monitor cytotoxicity in HepG2 cells - 0 hour (AID 1224882); also: nearly all actives have a fitted effect of over 35% in size
How it was run: (§3)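 Cytotoxicity was tracked as dead-cell DNA fluorescence in HepG2 cells treated with test compounds at 37 C; each time-point value comes from one kinetic series spanning 0, 8, 16, 24, 32 and 40 h.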

[4] = A CellTox Green Cytotoxicity Assay to monitor cytotoxicity in HepG2 cells - 32 hour (AID 1224883); also: nearly all actives have a fitted effect of over 50% in size
How it was run: as §3

[5] = A CellTox Green Cytotoxicity Assay to monitor cytotoxicity in HEK293 cells - 8 hour (AID 1224884); also: nearly all actives have a fitted effect of over 35% in size
How it was run: as §2

[6] = qHTS RealTime-Glo MT Cell Viability Assay in HepG2 cells - 16 hour (AID 1224885); also: nearly all actives have a fitted effect of over 50% in size
How it was run: (§4)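 Viability was tracked continuously by NanoLuc luminescence from prosubstrate reduced by living HepG2 cells, at successive time points over 40 h of compound exposure. Cells with reagent were preincubated 5 h at 37 °C before compound addition.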

[7] = qHTS RealTime-Glo MT Cell Viability Assay in HEK293 cells - 24 hour (AID 1224886); also: top concentration of the series differs between compounds; nearly all actives have a fitted effect of over 50% in size
How it was run: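 Viability tracked continuously by luminescence as live cells reduce a prosubstrate for NanoLuc; HEK293 cells preincubated 5 h, compound-treated at 37 C, and read at 0, 8, 16, 24, 32 and 40 h.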

[8] = qHTS RealTime-Glo MT Cell Viability Assay in HEK293 cells - 8 hour (AID 1224887); also: top concentration of the series differs between compounds; nearly all actives have a fitted effect of over 50% in size
How it was run: as §1

[9] = A CellTox Green Cytotoxicity Assay to monitor cytotoxicity in HEK293 cells - 16 hour (AID 1224888); also: nearly all actives have a fitted effect of over 35% in size
How it was run: as §2

[10] = qHTS RealTime-Glo MT Cell Viability Assay in HepG2 cells - 0 hour (AID 1224889); also: nearly all actives have a fitted effect of over 50% in size
How it was run: as §4

[11] = A CellTox Green Cytotoxicity Assay to monitor cytotoxicity in HepG2 cells - 8 hour (AID 1224890); also: nearly all actives have a fitted effect of over 45% in size
How it was run: as §3

[12] = qHTS assay to identify small molecule antagonists of the estrogen receptor alpha (ER-alpha) signaling pathway using the BG1 cell line in the presence of 0.1 nM 17-beta-estradiol - cell viability counter screen (AID 1259241); also: nearly all actives have a fitted effect of over 40% in size
How it was run: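 CellTiter-Fluor read (30 min, 37C) on ER-alpha/ERE-luc VM7Luc4E2 cells; 22 hr compound treatment; agonist 0.1 nM E2 final; same-well multiplex.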

[13] = qHTS assay to identify small molecule antagonists of the androgen receptor (AR) signaling pathway using the MDA cell line in the presence of 0.5 nM R1881 - cell viability counter screen (AID 1259242); also: nearly all actives have a fitted effect of over 45% in size
How it was run: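 Cells seeded at 3,000/well and allowed 5 hr at 37C, 0% CO2 before compound transfer and R1881 (0.5 nM final) addition; 16 hr later, live-cell protease fluorescence indicated cytotoxicity.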

[14] = biological target: Androgen receptor (Homo sapiens) (UniProt P10275); assay: qHTS assay to identify small molecule antagonists of the androgen receptor (AR) signaling pathway using the MDA cell line in the presence of 0.5 nM R1881 (AID 1259243); also: nearly all actives have a fitted effect of over 50% in size
How it was run: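 Luminescence from an AR/GR-responsive MMTV-luciferase construct in MDA-kb2 breast carcinoma cells, read 30 min after ONE-Glo, following 16 hr co-treatment with compounds and 0.5 nM R1881.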

[15] = biological target: Estrogen receptor (Homo sapiens) (UniProt P03372); assay: qHTS assay to identify small molecule antagonists of the estrogen receptor alpha (ER-alpha) signaling pathway using the BG1 cell line in the presence of 0.1 nM 17-beta-estradiol (AID 1259244); also: nearly all actives have a fitted effect of over 50% in size
How it was run: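 Luciferase signal from VM7Luc4E2 ERE-reporter cells, co-dosed with test compound and 0.1 nM final 17beta-estradiol for 22 h, read with ONE-Glo.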

[16] = qHTS assay to identify small molecule phospholipidosis (PLD) inducers (AID 1259344; active = well fitted curve in the direction sought with a large enough effect; an effect the other way counts as inactive or inconclusive)
How it was run: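 Cells (HepG2, 900 per well) attach for 4 h, receive LipidTOX Red and compound together, incubate 24 h at 37 C, are fixed 30 min with paraformaldehyde/Hoechst, then imaged at one site per well.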

[17] = qHTS assay to identify small molecule HDAC inhibitors (AID 1259364);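 also: wild-type HCT-116 cells with endogenous class I/II HDAC activity; top concentration of the series differs between compounds; nearly all actives have a fitted effect of over 45% in size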
How it was run: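 HCT-116 wt cells, 1,500/well, overnight attach. Compounds (DMSO) 2 h, 37 °C. HDAC-Glo I/II, 30 min RT. Luminescence.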

[18] = qHTS assay to identify small molecule HDAC inhibitors - cell viability counter screen (AID 1259365)
How it was run: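 To flag cytotoxic hits, 1,500 wild-type HCT-116 cells per well, plated the day before, receive test compounds for 2hr at 37 C before CellTiter-Glo reagent and a luminescence read.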

[19] = qHTS assay to identify small molecule agonists of the sonic hedgehog signaling (Shh) pathway - cell viability counter screen (AID 1259366); also: nearly all actives have a fitted effect of over 50% in size
How it was run: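 Fluorescence from CellTiter-Fluor reports live cells in this counter screen. NIH/3T3-derived Gli1-Luc reporter cells receive test compounds for 24hr at 37C; reagent goes in at 23hr.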

[20] = qHTS assay to identify small molecule antagonists of the sonic hedgehog signaling (Shh) pathway - cell viability counter screen (AID 1259367); also: nearly all actives have a fitted effect of over 55% in size
How it was run: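 Cytotoxicity was assessed in parallel with Shh reporter activity by measuring live-cell protease fluorescence (CellTiter-Fluor) in NIH/3T3 cells stably carrying Gli1-Luc, treated with compound under conditioned medium stimulation for 23 hr plus 1 hr reagent incubation.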

Measured: Potency

Chain of Androgen receptor (Homo sapiens) (P10275 whole entry, looked up): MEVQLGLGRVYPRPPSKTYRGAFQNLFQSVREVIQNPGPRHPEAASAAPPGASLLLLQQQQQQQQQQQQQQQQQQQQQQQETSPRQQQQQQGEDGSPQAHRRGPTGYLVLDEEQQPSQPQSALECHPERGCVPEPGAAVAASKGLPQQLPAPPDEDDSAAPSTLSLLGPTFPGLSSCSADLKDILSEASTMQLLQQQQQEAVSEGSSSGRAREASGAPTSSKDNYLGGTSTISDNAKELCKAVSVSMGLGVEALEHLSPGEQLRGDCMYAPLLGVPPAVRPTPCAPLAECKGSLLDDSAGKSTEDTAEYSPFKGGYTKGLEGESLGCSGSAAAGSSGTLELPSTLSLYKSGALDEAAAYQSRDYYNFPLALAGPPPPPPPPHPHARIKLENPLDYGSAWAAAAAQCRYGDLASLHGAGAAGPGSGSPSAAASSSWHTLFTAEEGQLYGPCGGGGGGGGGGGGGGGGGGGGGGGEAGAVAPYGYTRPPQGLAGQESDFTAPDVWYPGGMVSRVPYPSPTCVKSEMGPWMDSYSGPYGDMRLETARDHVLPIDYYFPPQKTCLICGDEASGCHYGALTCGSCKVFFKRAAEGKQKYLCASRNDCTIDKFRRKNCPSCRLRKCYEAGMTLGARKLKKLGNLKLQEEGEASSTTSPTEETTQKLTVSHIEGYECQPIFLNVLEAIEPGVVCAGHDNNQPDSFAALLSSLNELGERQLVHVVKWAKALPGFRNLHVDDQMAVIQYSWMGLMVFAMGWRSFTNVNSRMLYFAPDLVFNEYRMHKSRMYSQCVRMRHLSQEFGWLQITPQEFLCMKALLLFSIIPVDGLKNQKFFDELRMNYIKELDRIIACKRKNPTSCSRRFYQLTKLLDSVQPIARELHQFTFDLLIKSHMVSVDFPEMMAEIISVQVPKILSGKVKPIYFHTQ
Chain of Estrogen receptor (Homo sapiens) (P03372 whole entry, looked up): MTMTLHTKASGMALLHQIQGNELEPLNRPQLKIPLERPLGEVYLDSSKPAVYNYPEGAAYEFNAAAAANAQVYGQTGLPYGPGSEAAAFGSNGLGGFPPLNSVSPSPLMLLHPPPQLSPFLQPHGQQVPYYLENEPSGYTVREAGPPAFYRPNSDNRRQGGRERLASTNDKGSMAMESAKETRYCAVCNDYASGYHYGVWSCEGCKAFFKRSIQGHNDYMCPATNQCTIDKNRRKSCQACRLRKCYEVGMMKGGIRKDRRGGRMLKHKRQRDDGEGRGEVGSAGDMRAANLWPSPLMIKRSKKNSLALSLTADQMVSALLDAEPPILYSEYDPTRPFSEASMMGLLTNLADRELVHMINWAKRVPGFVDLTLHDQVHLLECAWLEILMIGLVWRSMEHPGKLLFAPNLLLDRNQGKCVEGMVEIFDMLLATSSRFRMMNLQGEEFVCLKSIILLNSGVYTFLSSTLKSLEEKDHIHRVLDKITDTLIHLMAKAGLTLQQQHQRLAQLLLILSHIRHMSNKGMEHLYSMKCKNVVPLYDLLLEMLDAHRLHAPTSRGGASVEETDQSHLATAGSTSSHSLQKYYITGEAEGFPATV

O=C(OCC(COC(=O)c1cccnc1)(COC(=O)c1cccnc1)COC(=O)c1cccnc1)c1cccnc1
not listed: [20]
inactive: all other assays above

NNc1nnc(NN)c2ccccc12
not listed: [14]
inactive: all other assays above

O=C(NCCc1c[nH]c2ccccc12)c1cccnc1
not listed: [17]
inactive: all other assays above

C=COCCOCCOCCOC=C
not listed: [15] | [16] | [20]
inactive: all other assays above

CCCCOC(=O)c1ccccc1
not listed: [16]
inactive: all other assays above

Cc1cc2cc3c(C)cc(=O)oc3c(C)c2o1
not listed: [14]
inactive: all other assays above

CCCCCCOC(=O)CC
not listed: [14] | [16]
inactive: all other assays above

CCCC/C=C\CCCCCCCCCC=O
not listed: [14] | [15] | [16]
inactive: all other assays above
